In the library only some 5.7% were active in any assay of this set; here they are far more common.
BAZ2B inh: qHTS Assay for Inhibitors of BAZ2B; Bromodomain adjacent to zinc finger domain protein 2B (Homo sapiens), Q9UIF8; AlphaScreen BAZ2B-H3K14Ac peptide displacement; Potency, µM (highest dose often 114 µM), for the others: top-dose activity change, negative = inhibition, hits mostly inhibitors; actives 4.4% (n = 360,000); further: potency means the concentration at half of the fitted maximal effect; on the % scale 0 is the no-effect control and ±100 the full control effect; nearly all actives have a fitted effect of over 60% in size
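In this displacement format the biotinylated H3(5-23) peptide acetylated at Lys14 serves as ligand at 50 nM, with BAZ2B at 50 nM in PBS pH 7.4 containing 0.01% Tween-20. Donor and acceptor beads are 10 ug/mL final.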
PI5P4K alpha inh: qHTS for Inhibitors of phosphatidylinositol 5-phosphate 4-kinase (PI5P4K) | max response, % | PI5P4Kalpha enzyme, ADP-Glo luminescence, 60 min; hits give low values | AID 652105, 2013 | actives 1.2% (n = 330,000); active means max response of -50% or lower; inconclusive means between -30% and -50%; inactive means -30% or higher; further: value at the top dose of about 77 µM; on the % scale 0 is the no-effect control and ±100 the full control effect
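Compounds were pin-transferred onto PI5P4Kalpha and substrate in HEPES pH 7.4 buffer with EGTA, CHAPS and 5% DMSO. ATP (5 microM final) started the reaction, which ran 60 minutes at room temperature before ADP-Glo detection.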
JMJD2A Tudor inh: qHTS Assay for Inhibitors of JMJD2A-Tudor Domain; AlphaScreen JMJD2A-Tudor / H3K4me3 peptide binding; Potency, µM (doses to about 114 µM), inactives show at the top dose activity change, negative = inhibition, actives largely listed as inhibitors; actives 4.4% (n = 390,000); further: potency means the concentration at half of the fitted maximal effect; on the % scale 0 is the no-effect control and ±100 the full control effect; nearly all actives have a fitted effect of over 50% in size
JMJD2E inh: qHTS Assay for Inhibitors of Human Jumonji Domain Containing 2E (JMJD2E); actives 1.6% (n = 230,000); Lysine-specific demethylase 4E (Homo sapiens), B2RXH2; Potency, µM (doses to about 57.1 µM), for inactives: at the highest dose activity change, negative = inhibition, hits mostly inhibitors; JMJD2E catalytic domain, FDH-coupled NADH fluorescence (FDH is formaldehyde dehydrogenase); active means well fitted inhibition curve with a large enough effect, not every such curve was filed as active; inconclusive means small, poorly fitted or top-dose-only effect, or another doubt; inactive means no such curve, though single readings can be large or run the other way;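 further: potency means the concentration at half of the fitted maximal effect; 0% = wells with enzyme and -100% = buffer wells without enzyme; nearly all actives have a fitted effect of over 50% in size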
L3MBTL1 inh: qHTS Assay for the Inhibitors of L3MBTL1 | Potency, µM (doses to about 57.1 µM), inactives show top-dose activity, negative = inhibition, usual class: inhibitors | actives 0.66% (n = 230,000) | Lethal(3)malignant brain tumor-like protein 1 (Homo sapiens), Q9Y468 | AlphaScreen L3MBTL1–H3K9me1 peptide binding; further: potency means the concentration at half of the fitted maximal effect; on the % scale 0 is the no-effect control and ±100 the full control effect; nearly all actives have a fitted effect of over 60% in size
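Read-out is AlphaScreen signal from streptavidin donor and nickel chelate acceptor beads (10 ug/mL final each) bridging L3MBTL1 (50 nM) and biotinylated K9-monomethylated H3(1-15) peptide (75 nM), after 30 min compound exposure at room temperature.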
HP1b chromo inh: HTS for Inhibitors of HP1-beta Chromodomain Interactions with Methylated Histone Tails; Chromobox protein homolog 1 (Homo sapiens), P83916; AlphaScreen HP1-beta / biotin-H3K9me3 peptide binding; AID 540317, 2011; Potency, µM (top dose mostly 114 µM), for the others: at the highest dose activity change, negative = inhibition, actives largely listed as inhibitors; actives 0.56% (n = 390,000); further: potency means the concentration at half of the fitted maximal effect; nearly all actives have a fitted effect of over 70% in size
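Compound inhibition of the preformed complex between 50 nM HP1-beta and 50 nM biotinylated H3K9me3 peptide was read by AlphaScreen. Buffer was PBS pH 7.4 with 0.01% Tween-20. Incubations ran 30 min at room temperature, with 10 ug/mL donor/acceptor beads.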
Numbers without * were called inactive; ? = inconclusive; nt = no result given; ! = not confirmed by another sample; [ ] = remark or other dose. Unless noted, the call rests on the fitted dose curve; in most records, active means well fitted inhibition curve with a large enough effect; inconclusive means small, poorly fitted or top-dose-only effect; inactive means no such curve, though single readings can be large or run the other way.

SMILES	BAZ2B inh	PI5P4K alpha inh	JMJD2A Tudor inh	JMJD2E inh	L3MBTL1 inh	HP1b chromo inh
CCN1CCC[C@H]1CNC(=O)c1cc(S(N)(=O)=O)ccc1OC	-6%	nt	nt	-3%	nt	nt
O=C(/C=C/c1ccc(-c2ccccc2[N+](=O)[O-])o1)c1ccccc1	11µM*	2	?	?	?	?
C#CCOCCOCCOCCNc1nc(N2CCOCC2)nc(N2CCN(C(=O)[C@H](CCC(=O)O)n3cc([C@@H](N)CCCCN)nn3)CC2)n1	nt	5	-19%	nt	14%	37%
CC(C1SC(=S)NC1=O)C1SC(=S)NC1=O (stereo unspecified)	nt	-78*	nt	nt	nt	nt
Cc1[nH][nH]c(=O)c1C(c1ccc(-c2ccc(Cl)c(Cl)c2)o1)c1c(C)[nH][nH]c1=O	?	-18	?	15%	nt	-35%
COC1=C(OC)C(=O)C(CCCCCCCCCCO)=C(C)C1=O	50µM*	nt	nt	18%	nt	nt
Cc1ccc(/C=N/N2CCN(Cc3ccc(C)cc3)CC2)cc1	35µM*	1	?	0%	?	-4%
CN(C)S(=O)(=O)c1cccc(-c2csc(=Nc3ccccc3)n2CCCN2CCOCC2)c1	32µM*	-7	50µM*	7%	0%	?
O=C(O)c1ccc(NC(=O)c2ccc3c(c2)C(=O)N(c2ccccc2)C3=O)cc1	-20%	1	-22%	nt	nt	20%
CCOC(=O)c1c(C)[nH]c(C)c1S(=O)(=O)NCC(=O)Nc1cccc(C#N)c1	-2%	nt	-16%	nt	nt	-3%
CCCCCCCCCCCCC/C=C/[C@@H](O)C(CO)NC(C)=O (stereo partly specified)	nt	nt	nt	-8%	nt	nt
Cn1c(NCc2ccc3occc3c2)nc2cc(-c3ccc(F)cc3)sc2c1=O	nt	8	nt	nt	nt	nt
CCOc1ccc(C2c3c(oc4ccc(C)cc4c3=O)C(=O)N2c2nc(C)c(C)s2)cc1OC (stereo unspecified)	2%	nt	-16%	nt	nt	12%
COc1ccc(/C(C)=N/NC(=O)CNC(=O)/C=C\c2ccco2)cc1	79µM*	-29	?	9%	nt	-7%
CCCc1noc(-c2ccc(N3CCCCC3)c([N+](=O)[O-])c2)n1	-12%	nt	-14%	nt	nt	44%
CC(C)[C@H](N)c1nnc(SCc2ccc(Cl)cc2)o1	-1%	3	14µM*	9%	1%	21%
N#C/C(=C\c1ccco1)c1nc2ccccc2s1	?	4	-12%	1%	-2%	21%
CC1=C(C(=O)OCc2ccccc2)C(C2CCCCC2)NC(=O)N1CCCCCC(=O)O (stereo unspecified)	nt	nt	nt	-7%	nt	nt
COc1ccc(NC(=O)c2oc3ccccc3c2NC(=O)COc2ccc(C(C)C)cc2)c(OC)c1	-4%	nt	-13%	nt	nt	22%
CCc1cccc(C)c1NC(=S)NCCc1c(C)[nH]c2ccc(C)cc12	25µM*	4	45µM*	-5%	-13%	?
CN(C)c1ccc(CNC(=O)C2CCN(C(=O)c3ccc(-n4ccc5ccccc54)s3)CC2)cc1	-29%	nt	18µM*	nt	nt	?
CNC(=S)N/N=C(\C)c1ccc2c(c1)OCCO2	?	-76*	-6%	-20%	-5%	-1%
Cc1cc(C(=O)NC(C)CCC(C)C)c2ccccc2n1 (stereo unspecified)	11%	3	-14%	-9%	nt	38%
CCCC1CC(C)(C(=O)CSc2n[nH]c(-c3ccccc3)n2)OC1=O (stereo unspecified)	?	nt	35µM*	-13%	nt	-10%
CCCCCC#CCC#CCC#CCC#CCCCC(=O)O	4µM*	nt	nt	16µM*!	?	nt
SMILES	BAZ2B inh	PI5P4K alpha inh	JMJD2A Tudor inh	JMJD2E inh	L3MBTL1 inh	HP1b chromo inh
CCOc1ccc(NC(=S)NCc2ccc3[nH]c(C)cc3c2)cc1	nt	1	50µM*	-7%	nt	-15%
Cc1cc2c(s1)c1cnn(Cc3ccc(F)c(C)c3)c(=O)c1n2C	nt	nt	-9%	nt	nt	nt
CCN=C1S/C(=C\c2ccc(N3CCOCC3)cc2C)C(=O)N1CC	-12%	-9	-12%	-1%	-3%	22%
Nc1[nH]c(N=NC(=O)c2ccccc2O)c2ccccc12	-12%	-1	?	25µM*	-11%	16%
O=C(CN1CCCC1)N1CCCC(c2ccc(F)cc2)c2ccc(F)cc21 (stereo unspecified)	-37%	1	0.89µM*	?	1%	?
Cc1ccn2c(-c3n[nH]c(=S)n3C)c(C)nc2c1	0%	-21	8.9µM*	?	-16%	?
O=C(NCc1ccccc1Cl)c1cnc2sc(N3CCOCC3)nn2c1=O	-3%	nt	-5%	nt	nt	16%
CC(C)CC(c1nnnn1CCc1ccccc1)N1CCN(C(=O)c2ccco2)CC1 (stereo unspecified)	3%	-1	1%[11.4 µM]	0%	-1%	-18%
COc1ccccc1N1C(=O)C2ON(c3ccccc3)C(c3ccc(N(C)C)cc3)C2C1=O (stereo unspecified)	35µM*	nt	nt	-6%	-19%	nt
CCOCCCNCc1ccc(OC)cc1	?	nt	4µM*	?	nt	-30%
CNS(=O)(=O)c1cc(-c2nn3c(C)nnc3c3ccccc23)ccc1C	-12%	nt	-23%	nt	nt	13%
CCCC(=O)Nc1c2c(nc3ccccc13)N(c1ccccc1)CC2	13%	-1	13%	?	nt	33%
O=C(c1cccc(Cl)c1)N1CCC(c2nc3c(nnn3Cc3ccc(F)cc3F)c(=O)[nH]2)CC1	-11%	nt	-9%	nt	nt	23%
CC(C)CN(c1ccccc1)S(=O)(=O)c1nnc(NC(=O)C2CCCCC2)s1	-9%	nt	-31%	nt	nt	32%
COc1cc2[nH]c(=S)nc(NCCCOC(C)C)c2cc1OC	50µM*	1	?	?	nt	23%
COc1cc2c(cc1NC(=S)Nc1cccc3ccccc13)oc1ccccc12	79µM*	-5	?	?	nt	?
COc1cc(CN2CCC(C(=O)NC(c3ccc(-c4ccccc4)cc3)c3cnccn3)CC2)cc(OC)c1 (stereo unspecified)	nt	4	nt	nt	nt	nt
O=[N+]([O-])c1ccccc1/C=N/N1CCN(Cc2ccccc2)CC1	28µM*	9	25µM*	nt	?	?
c1ccc(-c2sc3ccccc3c2-c2ccc(OCCN3CCCCC3)cc2)cc1	nt	0	-36%	nt	-7%	8%
COc1ccc([S+](=O)([O-])N2CCN([S+](=O)([O-])c3ccc4c(c3)OCCO4)CC2)c(OC)c1	nt	nt	-25%	nt	nt	nt
COc1ccc(CC(=O)NCc2n[nH]c(=S)n2-c2cccc(C)c2)cc1	3%	0	7.9µM*	8%	nt	35%
COc1ccc(NCc2cc3cc4c(cc3n(CC(=O)Nc3cc(C)ccc3C)c2=O)OCCO4)cc1	-17%	nt	-8%	nt	nt	33%
